Test results: PubChem BioAssay (Tox21)
Values without a mark were called inactive. Records with an inconclusive call do not appear. Entries that show only a call come without a potency. Active and inactive are the calls of the source. Unless noted, calls follow the shape of the dose curve; as a rule, active = well fitted curve in the direction sought with a large enough effect in the repeat runs; inconclusive = weak or mixed curves; inactive = no such curve, though single readings can be large; an effect the other way counts as inactive or inconclusive.

Assays:
[1] = qHTS assay to identify small molecule agonists of the androgen receptor (AR) signaling pathway in the presence of an antagonist - cell viability counter screen (AID 1259379); also: nearly all actives have a fitted effect of over 25% in size; also: potency is read from the fitted curve at half-maximal effect
Method in brief: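 Each compound was tested at 15 concentrations on MDA-kb2 cells in the presence of 3.0uM nilutamide. Viability was measured by CellTiter-Fluor fluorescence after a 16 hr incubation at 37C in a CO2-free atmosphere.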

[2] = qHTS assay to identify small molecule agonists of the estrogen receptor beta (ER-beta) signaling pathway - cell viability counter screen (AID 1259380); also: nearly all actives have a fitted effect of over 30% in size; also: potency is read from the fitted curve at half-maximal effect
Method in brief: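 Compounds dissolved in DMSO were pin-transferred onto ER-beta-UAS-bla HEK293T cells that had settled 6 hr, and exposure ran 16 hr at 37C. Following the reporter read, CellTiter-Glo luminescence after 30 min at room temperature indicated cytotoxicity.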

[3] = molecular target: Androgen receptor (Homo sapiens) (UniProt P10275); assay: qHTS assay to identify small molecule agonists of the androgen receptor (AR) signaling pathway in the presence of an antagonist (AID 1259381; calls by dose curve; also: nearly all actives have a fitted effect of over 15% in size; also: potency is read from the fitted curve at half-maximal effect)
Chain of Androgen receptor (Homo sapiens) (P10275 whole entry, looked up): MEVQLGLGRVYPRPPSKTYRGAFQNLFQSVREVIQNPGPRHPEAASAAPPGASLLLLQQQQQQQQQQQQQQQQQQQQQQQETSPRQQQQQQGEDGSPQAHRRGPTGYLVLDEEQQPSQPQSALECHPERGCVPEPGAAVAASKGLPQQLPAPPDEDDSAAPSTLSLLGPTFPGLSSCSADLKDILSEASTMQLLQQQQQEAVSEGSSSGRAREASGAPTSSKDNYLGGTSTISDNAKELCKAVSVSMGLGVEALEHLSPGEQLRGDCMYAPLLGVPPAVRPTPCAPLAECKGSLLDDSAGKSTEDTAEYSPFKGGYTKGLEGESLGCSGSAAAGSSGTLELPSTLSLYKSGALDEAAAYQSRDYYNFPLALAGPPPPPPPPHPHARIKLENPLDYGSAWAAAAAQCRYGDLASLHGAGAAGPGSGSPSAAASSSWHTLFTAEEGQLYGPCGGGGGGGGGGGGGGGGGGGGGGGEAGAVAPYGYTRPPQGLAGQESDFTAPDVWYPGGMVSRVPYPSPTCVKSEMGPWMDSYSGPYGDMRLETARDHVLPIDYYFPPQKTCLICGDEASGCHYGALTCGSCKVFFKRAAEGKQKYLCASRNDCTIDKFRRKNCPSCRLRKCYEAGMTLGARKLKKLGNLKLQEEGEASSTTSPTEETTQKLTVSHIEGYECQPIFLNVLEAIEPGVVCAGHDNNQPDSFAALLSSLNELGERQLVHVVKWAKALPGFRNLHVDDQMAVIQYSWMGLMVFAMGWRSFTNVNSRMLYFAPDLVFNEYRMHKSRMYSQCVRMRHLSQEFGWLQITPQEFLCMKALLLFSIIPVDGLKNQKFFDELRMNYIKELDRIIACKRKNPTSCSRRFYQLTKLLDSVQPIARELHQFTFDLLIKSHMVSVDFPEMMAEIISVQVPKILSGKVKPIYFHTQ
Method in brief: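 Plated MDA-kb2 cells (3,000/well) were pre-incubated 5hr, given nilutamide (3.0uM final) or buffer, then dosed with compounds in DMSO at 15 concentrations. Luciferase activity was quantified by luminescence after 16hr at 37C.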

[4] = qHTS assay to identify small molecule antagonists of the estrogen receptor beta (ER-beta) signaling pathway - cell viability counter screen (AID 1259382); also: nearly all actives have a fitted effect of over 55% in size; also: potency is read from the fitted curve at half-maximal effect
Method in brief: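 CellTiter-Glo ATP luminescence measured after the LiveBLAzer read in the same wells; ER-beta-UAS-bla HEK293T cells, 16 hr compound treatment with 1nM 17-beta-estradiol agonist at 37C, 5% CO2.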

[5] = qHTS assay to identify small molecule agonists or antagonists of the thyroid stimulating hormone receptor (TSHR) signaling pathway - wild type cell line counter screen (AID 1259384; calls by dose curve)
Method in brief: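 Wild-type HEK293 cells were plated 18 h at 37 C/5% CO2, pin-dosed with compound plus Ro20-1724 medium, held 30 min at room temperature, then given cAMP-d2 and anti-cAMP-cryptate; fluorescence was read after 1 h. Fifteen concentrations, triplicate.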

[6] = qHTS assay to identify small molecule agonists of the estrogen receptor alpha (ER-alpha) signaling pathway in the presence of an antagonist - cell viability counter screen (AID 1259386);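 also: cells exposed to compounds for 22 h at 37 °C before the viability read; nearly all actives have a fitted effect of over 30% in size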; also: potency is read from the fitted curve at half-maximal effect
Method in brief: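 Using estrogen-depleted VM7Luc4E2 cells, the 15-concentration compound series was applied together with 10.0nM ICI-182,780 and incubated 22hr at 37C/5% CO2. Cell viability was then scored by CellTiter-Fluor.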

[7] = molecular target: Progesterone receptor (Homo sapiens) (UniProt P06401); assay: qHTS assay to identify small molecule agonists of the progesterone receptor (PR) signaling pathway (AID 1346784; calls by dose curve; also: nearly all actives have a fitted effect of over 30% in size)
Chain of Progesterone receptor (Homo sapiens) (P06401 whole entry, looked up): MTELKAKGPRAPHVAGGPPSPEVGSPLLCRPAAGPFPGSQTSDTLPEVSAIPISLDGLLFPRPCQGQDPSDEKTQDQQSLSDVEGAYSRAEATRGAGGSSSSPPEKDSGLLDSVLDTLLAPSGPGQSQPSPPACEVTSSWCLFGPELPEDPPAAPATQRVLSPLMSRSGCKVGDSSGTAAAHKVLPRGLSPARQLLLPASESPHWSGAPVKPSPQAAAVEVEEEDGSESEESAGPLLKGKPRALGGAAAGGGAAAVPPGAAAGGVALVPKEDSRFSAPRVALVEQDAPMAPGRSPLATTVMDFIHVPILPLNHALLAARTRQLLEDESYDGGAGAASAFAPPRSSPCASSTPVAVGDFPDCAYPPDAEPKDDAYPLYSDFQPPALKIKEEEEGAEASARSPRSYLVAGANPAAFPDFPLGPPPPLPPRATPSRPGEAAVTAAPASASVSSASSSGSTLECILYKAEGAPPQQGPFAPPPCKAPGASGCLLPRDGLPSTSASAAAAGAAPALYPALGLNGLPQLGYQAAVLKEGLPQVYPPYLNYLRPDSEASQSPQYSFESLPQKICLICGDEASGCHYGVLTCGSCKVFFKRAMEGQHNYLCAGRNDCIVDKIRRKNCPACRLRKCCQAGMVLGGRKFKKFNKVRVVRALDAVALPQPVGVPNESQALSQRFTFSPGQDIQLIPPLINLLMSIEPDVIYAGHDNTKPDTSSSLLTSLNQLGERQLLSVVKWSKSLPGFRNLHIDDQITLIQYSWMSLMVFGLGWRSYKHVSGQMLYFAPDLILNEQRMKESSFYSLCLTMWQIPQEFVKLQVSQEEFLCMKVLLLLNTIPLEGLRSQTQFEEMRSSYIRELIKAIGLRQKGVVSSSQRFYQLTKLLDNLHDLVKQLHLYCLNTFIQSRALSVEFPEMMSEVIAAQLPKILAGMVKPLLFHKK
Method in brief: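 PR-UAS-bla HEK 293T cells (beta-lactamase reporter under UAS) in 2% charcoal-stripped FBS, dosed with 23 nL compound after 6 hr, incubated 16hr at 37C. LiveBLAzer B/G FRET substrate added, fluorescence read after 2 hours.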

[8] = qHTS assay to identify small molecule antagonists of the progesterone receptor (PR) signaling pathway - cell viability counter screen (AID 1346798); also: nearly all actives have a fitted effect of over 50% in size; also: potency is read from the fitted curve at half-maximal effect
Method in brief: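 PR-UAS-bla HEK293T cells, 3,000/well in 2% charcoal-stripped FBS medium, dosed with compounds plus R5020 agonist and incubated 16 h at 37C. Viability then measured in the same wells by CellTiter-Glo luminescence after 30 min at RT.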

[9] = qHTS assay to identify small molecule agonists of the progesterone receptor (PR) signaling pathway - cell viability counter screen (AID 1346799; calls by dose curve; also: nearly all actives have a fitted effect of over 45% in size; also: potency is read from the fitted curve at half-maximal effect)
Method in brief: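 Counter screen in the PR-UAS-bla HEK293T wells (2% charcoal-stripped FBS, 16 h compound exposure at 37 C) after the bla read. CellTiter-Glo added, 30 min at room temperature, luminescence read as cell viability.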

[10] = molecular target: Thyrotropin-releasing hormone receptor (Homo sapiens) (UniProt P34981); assay: qHTS assay to identify small molecule antagonists of the thyrotropin-releasing hormone receptor (TRHR) signaling pathway (AID 1346877; active = well fitted inhibition curve with a large enough effect in the repeat runs, not every such curve was filed as active; also: series mostly up to about 51 µM)
Chain of Thyrotropin-releasing hormone receptor (Homo sapiens) (P34981 whole entry, looked up): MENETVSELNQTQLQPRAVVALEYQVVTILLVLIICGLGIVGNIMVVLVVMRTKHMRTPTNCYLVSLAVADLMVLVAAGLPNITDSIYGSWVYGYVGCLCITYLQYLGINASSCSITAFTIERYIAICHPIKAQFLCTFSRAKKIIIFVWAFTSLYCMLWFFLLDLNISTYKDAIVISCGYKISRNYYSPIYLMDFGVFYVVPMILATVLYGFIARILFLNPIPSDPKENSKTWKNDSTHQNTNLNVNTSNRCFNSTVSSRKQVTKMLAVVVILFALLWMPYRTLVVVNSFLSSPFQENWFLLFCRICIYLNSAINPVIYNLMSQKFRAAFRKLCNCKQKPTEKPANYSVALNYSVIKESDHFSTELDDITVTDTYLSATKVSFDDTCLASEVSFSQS
Method in brief: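 Calcium signal in dye-loaded TRHR/HEK293 cells; compounds added 5 min before TRH (1 nM final); fluorescence monitored 3 min at 1 s steps.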

[11] = molecular target: Thyrotropin-releasing hormone receptor (Homo sapiens) (UniProt P34981); assay: qHTS assay to identify small molecule agonists of the thyrotropin-releasing hormone receptor (TRHR) signaling pathway (AID 1346891; calls by dose curve; also: series mostly up to about 58 µM)
Method in brief: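 HEK293 cells expressing TRHR plated 18 h at 37 C/5% CO2, calcium dye-loaded 2 h at 37 C, then compound added (agonist mode); kinetic calcium fluorescence read 3 min at 1 s intervals; 15 concentrations in triplicate.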

[12] = molecular target: Estrogen receptor (Homo sapiens) (UniProt P03372); assay: qHTS assay to identify small molecule agonists of the estrogen receptor alpha (ER-alpha) signaling pathway in the presence of an antagonist (AID 1259383; calls by dose curve; also: nearly all actives have a fitted effect of over 15% in size; also: potency is read from the fitted curve at half-maximal effect; as to activation: top concentration of the series differs between compounds)
Chain of Estrogen receptor (Homo sapiens) (P03372 whole entry, looked up): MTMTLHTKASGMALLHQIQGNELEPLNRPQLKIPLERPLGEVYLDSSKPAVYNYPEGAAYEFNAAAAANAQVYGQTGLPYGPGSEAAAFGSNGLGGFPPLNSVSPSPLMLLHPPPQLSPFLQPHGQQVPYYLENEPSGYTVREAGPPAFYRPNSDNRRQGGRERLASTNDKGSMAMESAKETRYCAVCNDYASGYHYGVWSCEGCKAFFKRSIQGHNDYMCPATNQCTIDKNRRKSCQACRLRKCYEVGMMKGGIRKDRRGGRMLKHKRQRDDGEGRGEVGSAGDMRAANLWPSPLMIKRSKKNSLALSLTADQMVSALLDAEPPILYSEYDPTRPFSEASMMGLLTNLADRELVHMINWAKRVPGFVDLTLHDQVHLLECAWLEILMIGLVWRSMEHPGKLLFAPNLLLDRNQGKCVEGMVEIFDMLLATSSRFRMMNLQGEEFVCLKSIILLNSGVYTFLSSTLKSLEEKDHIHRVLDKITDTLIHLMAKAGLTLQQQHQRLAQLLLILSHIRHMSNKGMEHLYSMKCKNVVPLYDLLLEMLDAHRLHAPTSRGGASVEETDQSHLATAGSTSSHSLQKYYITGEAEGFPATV
Method in brief: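 Luminescent ERE-luciferase reporter, VM7Luc4E2 cells (endogenous ER-alpha); 10.0nM ICI-182,780 final; 15-point compound titration; 22hr at 37C; ONE-Glo, 30min RT.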

[13] = molecular target: Thyrotropin receptor (Homo sapiens) (UniProt P16473); assay: qHTS assay to identify small molecule antagonists of the thyroid stimulating hormone receptor (TSHR) signaling pathway (AID 1259385; calls by dose curve; also: nearly all actives have a fitted effect of over 20% in size)
Chain of Thyrotropin receptor (Homo sapiens) (P16473 whole entry, looked up): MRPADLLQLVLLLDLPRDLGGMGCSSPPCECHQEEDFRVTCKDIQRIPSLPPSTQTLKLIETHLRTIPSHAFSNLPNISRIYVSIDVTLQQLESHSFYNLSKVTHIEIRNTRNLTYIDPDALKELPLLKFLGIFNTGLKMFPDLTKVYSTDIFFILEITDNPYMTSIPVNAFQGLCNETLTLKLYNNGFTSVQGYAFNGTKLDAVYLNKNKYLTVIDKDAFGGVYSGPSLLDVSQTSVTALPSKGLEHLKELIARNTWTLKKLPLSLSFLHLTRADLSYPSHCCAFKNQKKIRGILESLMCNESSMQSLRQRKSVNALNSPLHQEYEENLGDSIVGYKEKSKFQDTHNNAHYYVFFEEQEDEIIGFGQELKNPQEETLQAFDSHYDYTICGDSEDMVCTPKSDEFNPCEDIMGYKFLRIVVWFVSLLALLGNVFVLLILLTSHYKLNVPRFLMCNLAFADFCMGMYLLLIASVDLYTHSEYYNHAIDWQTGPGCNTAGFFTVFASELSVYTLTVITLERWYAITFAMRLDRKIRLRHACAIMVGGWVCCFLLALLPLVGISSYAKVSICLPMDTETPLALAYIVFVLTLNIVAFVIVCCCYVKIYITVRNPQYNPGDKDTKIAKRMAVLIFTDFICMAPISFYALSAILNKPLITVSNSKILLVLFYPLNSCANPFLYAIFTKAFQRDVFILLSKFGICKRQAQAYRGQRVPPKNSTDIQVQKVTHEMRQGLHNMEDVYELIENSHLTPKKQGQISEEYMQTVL
Method in brief: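 TSHR-HEK293 cells were plated and held 18 h at 37C/5% CO2, then given compound plus Ro20-1724 and stimulated with TSH at 1.5 ng/mL final. After 30 min at room temperature, cAMP was detected with cAMP-d2/anti-cAMP-cryptate (1 h) by fluorescence.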

[14] = molecular target: Progesterone receptor (Homo sapiens) (UniProt P06401); assay: qHTS assay to identify small molecule antagonists of the progesterone receptor (PR) signaling pathway (AID 1346795; active = well fitted inhibition curve with a large enough effect in the signal ratio in the repeat runs, not every such curve was filed as active; the % refers to the signal ratio; also: potency is read from the fitted curve at half-maximal effect)
Method in brief: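 PR-UAS-bla HEK293T cells with beta-lactamase reporter under UAS control, in 2% charcoal-stripped FBS, treated with compounds plus 1 nM promegestone (R5020, final) for 16 hr at 37C. Read-out: FRET beta-lactamase substrate fluorescence after 2 hr at room temperature.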

[15] = qHTS assay to identify small molecule antagonists of the TGF-beta/Smad signaling pathway - cell viability counter screen (AID 1346824); also: nearly all actives have a fitted effect of over 50% in size; also: potency is read from the fitted curve at half-maximal effect
Method in brief: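 SBE-bla HEK 293T cells were plated overnight at 37 C, then given compounds in DMSO plus TGF-beta1 (added as 0.25 ng/mL solution) for 5 hr. After the bla read, CellTiter-Glo was added to the same wells and luminescence read after 30 min at room temperature.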

[16] = qHTS assay to identify small molecule agonists of the TGF-beta/Smad signaling pathway - cell viability counter screen (AID 1346829); also: nearly all actives have a fitted effect of over 45% in size; also: potency is read from the fitted curve at half-maximal effect
Method in brief: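 CellTiter-Glo luminescence readout; SBE-bla HEK 293T cells, overnight plating, compound 5 hr at 37 C/5% CO2, then bla substrate 2 hr RT, then CellTiter-Glo 30 min RT.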

[17] = Human pregnane X receptor (PXR) small molecule agonists, qHTS cell viability counter screen (AID 1346977); also: nearly all actives have a fitted effect of over 50% in size; also: potency is read from the fitted curve at half-maximal effect
Method in brief: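 PXR-Luc HepG2 cells (2,000/well, 5% charcoal-stripped FBS) preincubated 5 hr, then exposed to compounds 24 hr at 37 C. Viability read in the same wells by CellTiter-Fluor fluorescence, reagent added at 23 hr, 1 hr incubation.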

[18] = qHTS assay to identify small molecule agonists of the TGF-beta/Smad signaling pathway (AID 1346859; active = well fitted activation curve with a large enough effect in the signal ratio in the repeat runs, not every such curve was filed as active; the % refers to the signal ratio; also: series mostly up to about 77 µM)
Method in brief: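 SBE-bla HEK293T cells plated overnight, then compound exposure for 5 h at 37 C. Beta-lactamase reporter read with LiveBLAzer B/G FRET substrate after 2 h at room temperature, fluorescence at 405 nm excitation, 460/530 nm emission.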

| SMILES | Potency [1] | Potency [2] | Potency [3] | Potency [4] | outcome [5] | Potency [6] | Potency [7] | Potency [8] | Potency [9] | Potency [10] | Potency [11] | Potency [12] | Potency [13] | Potency [14] | Potency [15] | Potency [16] | Potency [17] | outcome [18] | activation [12] | cAMP activity change [5] |
| --- | --- | --- | --- | --- | --- | --- | --- | --- | --- | --- | --- | --- | --- | --- | --- | --- | --- | --- | --- | --- |
| C[C@@H]1O[C@@H](O[C@@H]2C=C3CC[C@@H]4[C@H](CC[C@]5(C)[C@@H](c6ccc(=O)oc6)CC[C@]45O)[C@@]3(C)CC2)[C@H](O)[C@H](O)[C@H]1O | inactive | 0.0094 µM (active) | 0.0298 µM (active) | 0.0094 µM (active) | inactive | inactive | inactive | 0.0133 µM (active) | 0.0168 µM (active) | inactive | inactive | – | – | – | – | – | – | – | – | – |
| ClCc1ccc(Cl)cc1Cl | inactive | inactive | – | inactive | inactive | inactive | inactive | inactive | inactive | – | – | inactive | inactive | inactive | inactive | inactive | inactive | – | – | – |
| CCCCCCCCCC[N+](C)(C)CCCCCCCCCC | 54.5 µM (active) | 15.4 µM (active) | – | 17.2 µM (active) | inactive | 68.6 µM (active) | – | 19.3 µM (active) | 8.63 µM (active) | – | inactive | inactive | – | – | 43.6 µM (active) | 38.9 µM (active) | 27.3 µM (active) | – | – | – |
| N#Cc1ccc(O)cc1 | inactive | inactive | – | inactive | inactive | inactive | inactive | – | inactive | inactive | inactive | inactive | inactive | inactive | inactive | inactive | inactive | inactive | – | – |
| O=C(Cl)c1ccc(Cl)cc1 | inactive | inactive | – | inactive | inactive | inactive | inactive | – | inactive | – | – | inactive | – | – | inactive | inactive | inactive | inactive | – | – |
| FC(Cl)(Cl)Cl | inactive | inactive | inactive | inactive | inactive | inactive | inactive | inactive | inactive | inactive | inactive | – | – | inactive | inactive | inactive | inactive | inactive | – | – |
| COC12CC[C@@]3(C[C@@H]1C(C)(O)C(C)(C)C)[C@H]1Cc4ccc(O)c5c4[C@@]3(CCN1CC1CC1)[C@H]2O5 (stereo partly specified) | 60.7 µM (active) | 27.1 µM (active) | – | 54.1 µM (active) | inactive | 60.7 µM (active) | – | – | 38.3 µM (active) | – | – | inactive | – | – | 48.6 µM (active) | 38.6 µM (active) | 54.1 µM (active) | inactive | – | – |
| ClC1=C(Cl)[C@]2(Cl)[C@H]3[C@H]([C@H]4C=C[C@H]3C4)[C@@]1(Cl)C2(Cl)Cl | inactive | inactive | – | inactive | inactive | inactive | inactive | – | – | inactive | inactive | inactive | inactive | – | inactive | inactive | inactive | inactive | – | – |
| C=CC(=O)OCC(COC(=O)C=C)(COC(=O)C=C)COC(=O)C=C | 12.2 µM (active) | 7.7 µM (active) | – | 9.69 µM (active) | inactive | 13.7 µM (active) | – | 17.2 µM (active) | 19.3 µM (active) | inactive | inactive | inactive | – | – | – | 49 µM (active) | 12.2 µM (active) | – | – | – |
| CCOC(=O)CC(=O)CCl | 61.1 µM (active) | inactive | – | inactive | – | inactive | inactive | inactive | inactive | – | – | inactive | – | inactive | inactive | inactive | inactive | inactive | – | – |
| Cc1cc(SCc2sc(-c3ccc(C(F)(F)F)c(F)c3)nc2C)ccc1OCC(=O)O | inactive | 15.4 µM (active) | – | 13.7 µM (active) | – | inactive | inactive | 19.3 µM (active) | 8.63 µM (active) | inactive | inactive | inactive | – | 17.2 µM (active) | inactive | inactive | – | – | – | – |
| Nc1ccccc1C(=O)Oc1ccc2ccccc2c1 | inactive | – | inactive | inactive | inactive | inactive | inactive | inactive | inactive | inactive | inactive | 2.17 µM (active) | inactive | 30.6 µM (active) | inactive | inactive | inactive | inactive | – | – |
| Fc1ccc(Oc2ccnc3cc(Cl)cc(Cl)c23)cc1 | inactive | inactive | – | inactive | inactive | inactive | inactive | inactive | – | – | – | – | – | – | inactive | inactive | – | inactive | – | – |
| [Cl][Sn]([c]1ccccc1)([c]1ccccc1)[c]1ccccc1 | 1.16 µM (active) | – | – | 0.82 µM (active) | – | 11.6 µM (active) | – | 1.3 µM (active) | 1.64 µM (active) | – | – | – | – | – | 2.61 µM (active) | 2.61 µM (active) | 1.03 µM (active) | – | -14.6% [at 19 µM] | 23.5% [at 18.9 µM] |
